In PubChem BioAssay (NCATS):
Several values for one entry are separate records, joined by “and”; a condition that tells them apart may be missing. Equal values may be shown once. Records with an inconclusive call do not appear. Activity calls are given as the source filed them. Calls come from the whole dose curve; as a rule, active = well fitted inhibition curve with a large enough effect; inconclusive = small, poorly fitted or top-dose-only effect; inactive = flat fitted curve, though single readings scatter.

Assays:
NIH3T3 [1] = test: Cytotoxic Profiling of Annotated Libraries Using Quantitative High-Throughput Screening (AID 1296008); conditions: Five cell lines viability, CellTiter-Glo ATP luminescence, 48-72 h; max response: hits give low values
Outline: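 Cytotoxicity was measured as CellTiter-Glo ATP luminescence, read after 10 min at room temperature. Compound treatment of the cells lasted 48 or 72 hr at 37 degrees Celsius in a qHTS format.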

HEK293T = test: qHTS assay to identify novel small-molecules to repurpose for Merkel cell carcinoma treatment (AID 1296009); conditions: MCC and control cell lines, CellTiter-Glo viability, 72 h; at 44.8 µM (top of the series) unless noted
Outline: (§1)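 72 hr, 37 degree celsius; NPC 8-pt / MIPE 11-pt dose response; compound pinned in DMSO; CellTiter-Glo, 10 min RT, luminescence; normalized to no-cell and DMSO controls.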

MCC-13 = test: as above; conditions: MCC and control cell lines, CellTiter-Glo viability, 72 h; series mostly up to 46 µM
Outline: as §1

MCC-26 = test: as above; conditions: MCC and control cell lines, CellTiter-Glo viability, 72 h; series mostly up to 46 µM
Outline: as §1

MKL-1 = test: as above; conditions: MCC and control cell lines, CellTiter-Glo viability, 72 h; series mostly up to 46 µM
Outline: as §1

MKL-2 = test: as above; conditions: MCC and control cell lines, CellTiter-Glo viability, 72 h; series mostly up to 46 µM
Outline: as §1

NIH3T3 [2] = test: as above; conditions: MCC and control cell lines, CellTiter-Glo viability, 72 h; at 44.8 µM (top of the series) unless noted
Outline: as §1

UISO = test: as above; conditions: MCC and control cell lines, CellTiter-Glo viability, 72 h; series mostly up to 46 µM
Outline: as §1

HACAT = test: as above; conditions: MCC and control cell lines, CellTiter-Glo viability, 72 h; at 44.8 µM (top of the series) unless noted
Outline: as §1
% is set by controls: 0 for no effect and ±100 for the full control effect; potency is the fitted concentration of half-maximal effect.
Note: nearly all actives have a fitted effect of over 60% in size.

COc1ccc2cc1Oc1cc3c(cc1OC)CC[N+](C)(C)[C@H]3Cc1ccc(cc1)Oc1c(OC)c(OC)cc3c1[C@@H](C2)[N+](C)(C)CC3
inactive: outcome (NIH3T3 [1]) | outcome (HEK293T) | Potency (MCC-13) | Potency (MCC-26) | Potency (MKL-1) | Potency (MKL-2) | outcome (NIH3T3 [2]) | Potency (UISO)

CC[N+](CC)(CC)CCOc1ccc(/C=C/c2ccccc2)cc1
active: Potency (MKL-1) 2.99 µM | Potency (MKL-2) 1.68 µM | Potency (UISO) 1.19 µM
inactive: max response (NIH3T3 [1]) -21.5% | Potency (MCC-13) | Potency (MCC-26)

CCN(CC)C(C)CN1c2ccccc2Sc2ccccc21 (configuration not stated)
inactive: outcome (HEK293T) | Potency (MCC-13) | Potency (MCC-26) | Potency (MKL-1) | Potency (MKL-2) | outcome (NIH3T3 [2]) | Potency (UISO)

CCCCc1ncc(/C=C(\Cc2cccs2)C(=O)O)n1Cc1ccc(C(=O)O)cc1
inactive: max response (NIH3T3 [1]) -1.7% | Potency (MCC-13) | Potency (MCC-26) | Potency (MKL-1) | Potency (MKL-2) | Potency (UISO)

COc1cc2[nH]c(=O)[nH]c(=O)c2cc1OC
inactive: max response (NIH3T3 [1]) 2.37% | outcome (HACAT) | outcome (HEK293T) | Potency (MCC-13) | Potency (MCC-26) | Potency (MKL-1) | Potency (MKL-2) | Potency (UISO)

O=C(O)Cc1sc(-c2ccccc2)nc1-c1ccc(Cl)cc1
inactive: max response (NIH3T3 [1]) -0.692% | outcome (HACAT) | outcome (HEK293T) | Potency (MCC-13) | Potency (MCC-26) | Potency (MKL-1) | Potency (MKL-2) | Potency (UISO)

CC1(C)Oc2ccc(C#N)cc2[C@@H](N2CCCC2=O)[C@@H]1O
inactive: max response (NIH3T3 [1]) -6.15% | Potency (MCC-13) | Potency (MCC-26) | Potency (MKL-1) | Potency (MKL-2) | Potency (UISO)

CCN(CC)CCCC(C)Nc1c2ccc(Cl)cc2nc2ccc(OC)cc12 (configuration not stated)
active: Potency (MCC-13) 23.7 µM | Potency (MKL-1) 15 µM | Potency (MKL-2) 3.35 µM

CNCC(O)c1ccc(O)c(O)c1 (configuration not stated)
active: Potency (MKL-1) 16.8 µM | Potency (MKL-2) 13.3 µM | Potency (UISO) 16.8 µM
inactive: max response (NIH3T3 [1]) -1.98%

CCOC(=O)c1ccc(O)cc1
inactive: outcome (NIH3T3 [1]) | outcome (HEK293T) | Potency (MCC-13) | Potency (MCC-26) | Potency (MKL-1) | Potency (MKL-2) | outcome (NIH3T3 [2]) | Potency (UISO)

NC(N)=NCCC[C@H](N)C(=O)O
inactive: outcome (NIH3T3 [1]) | outcome (HACAT) inactive [at 4.96 µM] | activity change, negative = cytotoxicity (MCC-13) 10.7% [at 4.84 µM] | activity change, negative = cytotoxicity (MCC-26) 1.83% [at 4.84 µM] | activity change, negative = cytotoxicity (MKL-1) 12.8% [at 4.84 µM] | activity change, negative = cytotoxicity (MKL-2) 13.9% [at 4.84 µM] | outcome (NIH3T3 [2]) inactive [at 4.96 µM] | activity change, negative = cytotoxicity (UISO) 9.23% [at 4.84 µM]

COc1cc(C)c(Cc2cnc(N)nc2N)cc1OC
inactive: max response (NIH3T3 [1]) 0.338% | outcome (HACAT) | outcome (HEK293T) | Potency (MCC-13) | Potency (MCC-26) | Potency (MKL-1) | Potency (MKL-2) | Potency (UISO)

CC(=O)NC(Cc1ccccc1)C(=O)O (configuration not stated)
inactive: max response (NIH3T3 [1]) 0.258% and -10.1% | outcome (HACAT) inactive [at 92 µM] | Potency (MCC-13) | Potency (MCC-26) | Potency (MKL-1) | Potency (MKL-2) | Potency (UISO)

NC1[C@H]2CN(c3nc4c(cc3F)c(=O)c(C(=O)O)cn4-c3ccc(F)cc3F)C[C@@H]12 (some centres not stated)
inactive: Potency (MCC-26)
active: Potency (NIH3T3 [1]) 16.8 µM | Potency (UISO) 26.6 µM

CN1[C@@H]2CC[C@H]1CC(OC(=O)C(O)c1ccccc1)C2 (some centres not stated)
inactive: outcome (NIH3T3 [1]) | outcome (HACAT) | Potency (MCC-13) | Potency (MCC-26) | Potency (MKL-1) | Potency (MKL-2) | outcome (NIH3T3 [2]) | Potency (UISO)

COC(=O)C1=C(C)NC(C)=C(C(=O)OC)C1c1ccccc1[N+](=O)[O-]
active: Potency (MKL-2) 23.7 µM
inactive: Potency (MCC-13) | Potency (MCC-26)

CN1[C@@H]2CC(OC(=O)[C@H](CO)c3ccccc3)C[C@H]1[C@@H]1O[C@@H]12 (some centres not stated)
inactive: outcome (HEK293T) | Potency (MCC-13) | Potency (MCC-26) | Potency (MKL-1)

COc1ccc2c(c1)C(=O)N(CCc1ccc(S(=O)(=O)NC(=O)NC3CCCCC3)cc1)C(=O)C2(C)C
inactive: max response (NIH3T3 [1]) -19.1% and -11.5% | Potency (MCC-13) | Potency (MCC-26) | Potency (MKL-1) | Potency (MKL-2) | Potency (UISO)

O=C1NS(=O)(=O)c2ccccc21
inactive: max response (NIH3T3 [1]) -6% | outcome (HACAT) | outcome (HEK293T) | Potency (MCC-13) | Potency (MCC-26) | Potency (MKL-1) | Potency (MKL-2) | Potency (UISO)

CC1CC(OC(=O)C(O)c2ccccc2)CC(C)(C)N1C (configuration not stated)
inactive: outcome (NIH3T3 [1]) | outcome (HEK293T) | Potency (MCC-13) | Potency (MCC-26) | Potency (MKL-1) | Potency (MKL-2) | outcome (NIH3T3 [2]) | Potency (UISO)

OCC(CO)N[C@H]1C[C@](O)(CO)[C@@H](O)[C@H](O)[C@H]1O
inactive: max response (NIH3T3 [1]) 3.34% | outcome (HACAT) | outcome (HEK293T) | Potency (MCC-13) | Potency (MCC-26) | Potency (MKL-1) | Potency (MKL-2) | Potency (UISO)

CCCCCCCCCCCCCCCC(=O)NCCO
inactive: max response (NIH3T3 [1]) 2.39% | outcome (HEK293T) | Potency (MCC-13) | Potency (MCC-26) | Potency (MKL-1) | Potency (MKL-2) | Potency (UISO)

CS(=O)(=O)c1ccc([C@@H](O)[C@@H](CF)NC(=O)C(Cl)Cl)cc1
inactive: max response (NIH3T3 [1]) -3.77% and 0.419% | outcome (HACAT) | Potency (MCC-13) | Potency (MCC-26) | Potency (MKL-1) | Potency (MKL-2) | Potency (UISO)

CCCCOc1cc(C(=O)OCCN(CC)CC)ccc1N
inactive: outcome (NIH3T3 [1]) | outcome (HACAT) | Potency (MCC-13) | Potency (MCC-26) | Potency (MKL-1) | Potency (MKL-2) | outcome (NIH3T3 [2]) | Potency (UISO)

NC(=O)NC(=O)Cc1ccccc1
inactive: max response (NIH3T3 [1]) 3.84% | outcome (HACAT) | outcome (HEK293T) | Potency (MCC-13) | Potency (MCC-26) | Potency (MKL-1) | Potency (MKL-2) | Potency (UISO)

Cc1ccc(C(C)C)cc2c(C)ccc1-2
inactive: outcome (NIH3T3 [1]) | outcome (HEK293T) | Potency (MCC-13) | Potency (MCC-26) | Potency (MKL-1) | Potency (MKL-2) | outcome (NIH3T3 [2]) | Potency (UISO)

O=c1cc[nH]c(=S)[nH]1
inactive: max response (NIH3T3 [1]) -2.25% | outcome (HACAT) | outcome (HEK293T) | Potency (MCC-13) | Potency (MCC-26) | Potency (MKL-1) | Potency (MKL-2) | Potency (UISO)

Nc1ccc(S(=O)(=O)NC(=O)c2ccccc2)cc1
inactive: max response (NIH3T3 [1]) -0.704% | outcome (HACAT) | outcome (HEK293T) | Potency (MCC-13) | Potency (MCC-26) | Potency (MKL-1) | Potency (MKL-2) | Potency (UISO)

NC(=O)NNc1ccccc1
inactive: max response (NIH3T3 [1]) -2.02% | Potency (MCC-13) | Potency (MCC-26) | Potency (MKL-1) | Potency (MKL-2) | Potency (UISO)

CN(C)CCOC(C)(c1ccccc1)c1ccccn1 (configuration not stated)
inactive: Potency (MCC-13) | Potency (MCC-26) | Potency (MKL-1) | Potency (MKL-2) | Potency (UISO)

C[C@](N)(Cc1ccc(O)cc1)C(=O)O
inactive: activity change, negative = cytotoxicity (MCC-13) 6.34% [at 4.84 µM] | activity change, negative = cytotoxicity (MCC-26) 5.04% [at 4.84 µM] | activity change, negative = cytotoxicity (MKL-1) -2.87% [at 4.84 µM] | activity change, negative = cytotoxicity (MKL-2) 7.48% [at 4.84 µM] | outcome (NIH3T3 [2]) inactive [at 4.96 µM] | activity change, negative = cytotoxicity (UISO) 17.6% [at 4.84 µM]

O=C1NC(=O)[C@@]2(CCOc3ccc(F)cc32)N1
inactive: outcome (HEK293T) | Potency (MCC-13) | Potency (MCC-26) | Potency (MKL-1) | Potency (MKL-2) | Potency (UISO)

CC(=O)Oc1ccc(C2(c3ccc(OC(C)=O)cc3)C(=O)Nc3ccccc32)cc1
inactive: max response (NIH3T3 [1]) -14.8% | Potency (MCC-13) | Potency (MCC-26) | Potency (MKL-1) | Potency (MKL-2)

CC1(C)[C@@H]2CC[C@@]1(C)C(=O)C2
inactive: max response (NIH3T3 [1]) -6.56% | outcome (HACAT) | outcome (HEK293T) | Potency (MCC-13) | Potency (MCC-26) | Potency (MKL-1) | Potency (MKL-2) | Potency (UISO)

Cc1c(O)cccc1C(=O)N[C@@H](CSc1ccccc1)[C@H](O)CN1C[C@H]2CCCC[C@H]2C[C@H]1C(=O)NC(C)(C)C
inactive: Potency (MCC-26)

CCCCN1CCCC[C@H]1C(=O)Nc1c(C)cccc1C
inactive: max response (NIH3T3 [1]) -0.105% and -0.406% | Potency (MCC-13) | Potency (MCC-26) | Potency (MKL-1) | Potency (MKL-2) | Potency (UISO)
